Sampled rows, rich in hits. Any-hit rate of the full collection: about 6.7%.
T cruzi growth-1: inhibitors of T. cruzi proliferation; 77,000 tested, 5.9% active; inhibition, % at 8.34 µM; T. cruzi beta-gal in NIH3T3, GalScreen luminescence, 90 h; AID 624255;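 active = mean inhibition above about 93%, with at least 55% of replicates each passing it, limit read from the data, passing the limit was not always enough; inconclusive = only one of those two conditions holds; inactive = neither condition holds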
Pf Dd2 inh: blocks growth of Plasmodium falciparum Dd2 parasites. P. falciparum Dd2 growth, SYBR Green, 72 h; hits give low values. activity change, % at 10 µM. 94,000 tested, 2.3% active; in the data active = activity change below about -80%; inconclusive = no clear call, values can overlap the other calls
C diff growth: C. difficile growth inhibition; Clostridium difficile clinical isolate growth, OD600, 24 h; hits give low values; growth activity, negative = inhibition, % at 16 µg/mL (by protocol); 86,000 tested, 0.25% active; AID 1259249;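 active = mean growth activity at or below -80% and every replicate also at or below -80%; inconclusive = mean at or below -80% but some replicate above -80%; inactive = mean growth activity above -80%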;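 also: 0% = DMSO wells and -100% = levofloxacin 16 µg/mL wells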
T cruzi growth-2: Trypanosoma cruzi proliferation inhibition; shares compounds with T cruzi growth-1; T. cruzi beta-gal in NIH3T3, GalScreen luminescence, 90 h; inhibition, % at 8.35 µM; 5,600 tested, 72% active; AID 651739;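 active = mean replicate inhibition above about 95% and at least 55% of replicates individually reaching it, limit read from the data; inconclusive = only one of the two criteria is met; inactive = neither criterion is met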
T cruzi growth-3: blocks T. cruzi growth in NIH3T3 host cells; inhibition, % at 2.09 µM; 5,600 tested, 21% active; shares compounds with T cruzi growth-1; T. cruzi beta-gal in NIH3T3, GalScreen luminescence, 90 h;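 active = mean inhibition above about 95%, with at least 55% of replicates also reaching it, limit read from the data; inconclusive = meets just one of the two conditions; inactive = meets neither condition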;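 also: plate controls were neutral control median for no effect and positive control median for full effect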
3T3 cytotox: cytotoxicity in mouse NIH/3T3 fibroblasts; shares compounds with T cruzi growth-1; NIH/3T3 viability, CellTiter-Glo ATP luminescence, 90 h; cytotoxicity (signal decrease), % at 8.35 µM; 5,600 tested, 14% active; AID 651742;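 active = mean signal decrease across replicates above about 35% based on untreated-well scatter, with enough replicates individually passing, limit read from the data; inconclusive = no rule stated though some were filed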;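 also: 0% = median of neutral control wells and 100% = median of positive control wells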
3T3 cytotox 2: cytotoxicity in mouse NIH/3T3 fibroblasts | shares compounds with T cruzi growth-1 | inhibition, % at 24.9 µM | 5,600 tested, 56% active | NIH/3T3 viability, CellTiter-Glo ATP luminescence, 90 h;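 active = mean loss of cell viability signal at or above a set limit, and enough replicates individually reaching it; inconclusive = meets only the mean limit or only the replicate share; inactive = meets neither condition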;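 also: 0% = median of neutral control wells and 100% = median of positive control wells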
* marks the source's active call; other numbers are inactive results; ? = inconclusive; nt = no result given; ! = not confirmed by another sample.

SMILES	T cruzi growth-1	Pf Dd2 inh	C diff growth	T cruzi growth-2	T cruzi growth-3	3T3 cytotox	3T3 cytotox 2
C[C@@H]1CN([C@@H](C)CO)C(=O)c2cc(C#CC3CCCCC3)cnc2O[C@H]1CN(C)S(=O)(=O)c1ccc(F)cc1	101*	-39	2	105*	98*	21	99*
COc1ccc(S(=O)(=O)N(C)C[C@H]2OCCCC[C@H](C)Oc3ccc(NC(=O)Nc4ccc(F)cc4)cc3C(=O)N([C@H](C)CO)C[C@@H]2C)cc1	?	-41	8	105*	92	0	18
CCC(=O)N[C@H]1C=C[C@@H](CC(=O)NCc2cc(F)cc(F)c2)O[C@@H]1CO	-25	-15	nt	nt	nt	nt	nt
CCCNC(=O)NC[C@H]1[C@@H](c2ccc(C3=CCCC3)cc2)[C@H](CO)N1C(C)=O	2	4	-1	nt	nt	nt	nt
N#Cc1cccc(-c2ccc(C3[C@@H]4CN(C(=O)C5CCOCC5)C[C@H]3N4)cc2)c1 (stereo partly drawn)	nt	-47	-1	nt	nt	nt	nt
Cc1ccc(S(=O)(=O)N(C)C[C@H]2OCCCC[C@@H](C)Oc3ccc(NS(=O)(=O)c4ccccc4)cc3C(=O)N([C@H](C)CO)C[C@H]2C)cc1	?	-83*	-8	101*	73	4	-5
C[C@H](CO)N1C[C@H](C)[C@@H](CN(C)C(=O)Nc2ccc(C(F)(F)F)cc2)Oc2ccc(N(C)C)cc2CC1=O	52	-40	5	nt	nt	nt	nt
C[C@H]1CN([C@@H](C)CO)C(=O)c2cc(NS(=O)(=O)c3ccccc3)ccc2O[C@@H]1CN(C)C(=O)Nc1ccc2c(c1)OCO2	-10	42	3	nt	nt	nt	nt
C[C@H]1CN([C@@H](C)CO)C(=O)c2cccc(NS(=O)(=O)c3ccc(Cl)cc3)c2O[C@H]1CN(C)Cc1ccc(C(F)(F)F)cc1	37	-14	17	nt	nt	nt	nt
COc1ccccc1-c1ccc2c(c1)O[C@@H](CN(C)CC1CCCC1)[C@H](C)CN([C@@H](C)CO)S2(=O)=O	126*	-62	14	101*	100*	42*	103*
C[C@H]1CCCCO[C@@H](CN(C)Cc2ccccc2)[C@@H](C)CN([C@@H](C)CO)C(=O)c2cc(NS(=O)(=O)c3ccccc3)ccc2O1	16	-70	nt	nt	nt	nt	nt
CC(C)NC(=O)Nc1cccc2c1O[C@H](CN(C)Cc1ccc(Cl)c(Cl)c1)[C@H](C)CN([C@H](C)CO)C2=O	13	-12	10	nt	nt	nt	nt
C[C@H]1CN([C@@H](C)CO)C(=O)c2cccc(NC(=O)Nc3ccc(F)cc3)c2O[C@@H]1CN(C)C(=O)Nc1ccc(F)cc1	27	-2	0	nt	nt	nt	nt
CC(C)CC#Cc1ccc2c(c1)O[C@H](CN(C)Cc1ccccc1)[C@H](C)CN([C@@H](C)CO)S2(=O)=O	122*	-64	18	93	111*	21	107*
CC=Cc1ccc2n(c1=O)C[C@H]1[C@H](CO)[C@@H](C(=O)N3CCCCC3)N(Cc3ccccc3)[C@@H]21 (mixture of isomers)	37	-17	5	nt	nt	nt	nt
C[C@H]1CN([C@@H](C)CO)C(=O)c2cc(NC(=O)Nc3cccc4ccccc34)ccc2O[C@H]1CN(C)Cc1ccc2c(c1)OCO2	100*	32	1	90	93	28	32*
COc1ccccc1C#Cc1ccc2c(c1)[C@@H]1[C@@H](CCN1C(=O)c1ccccc1)[C@H](CO)N2	nt	-53	15	nt	nt	nt	nt
CO[C@H](CN(C)CC1CCOCC1)[C@H](C)CN(C(=O)Nc1ccc(F)cc1)[C@H](C)CO	4	20	nt	nt	nt	nt	nt
COc1ccc2c3c([nH]c2c1)[C@H](CO)N(Cc1nccs1)CC31CCN(Cc2cncnc2)CC1	nt	-61	5	nt	nt	nt	nt
CO[C@H]1CN(C)C(=O)c2ccc(NC(=O)Nc3cc(F)ccc3F)cc2OC[C@H](C)N(C(=O)c2cnccn2)C[C@H]1C	9	3	nt	nt	nt	nt	nt
C[C@H](CO)N1C[C@H](C)[C@H](CN(C)C(=O)c2ccncc2)OCc2ccccc2-c2ccccc2C1=O	25	22	0	nt	nt	nt	nt
C[C@@H]1CN([C@H](C)CO)C(=O)c2cc(C#Cc3ccccc3)cnc2O[C@@H]1CN(C)C(=O)c1ccccn1	53	0	-2	nt	nt	nt	nt
COc1ccccc1CNC(=O)C[C@@H]1CC[C@@H]2[C@H](COC[C@H](O)CN2Cc2ccc3c(c2)OCO3)O1	150*	-52	5	55	-22	-5	5
CS(=O)(=O)N1[C@H](CO)[C@H](c2ccc(C#Cc3cccc(F)c3)cc2)[C@@H]1C#N	89	-1	15	nt	nt	nt	nt
C[C@@H]1CN([C@H](C)CO)C(=O)c2cc(C#CCN(C)C)cnc2O[C@@H]1CN(C)Cc1ccccc1	-45	-18	3	nt	nt	nt	nt
SMILES	T cruzi growth-1	Pf Dd2 inh	C diff growth	T cruzi growth-2	T cruzi growth-3	3T3 cytotox	3T3 cytotox 2
C[C@@H]1CN([C@@H](C)CO)C(=O)Cc2cc(NC(=O)CCCCCC(=O)Nc3ccccc3N)ccc2O[C@@H]1CN(C)Cc1ccc(-c2ccccc2)cc1	47	-58	-2	nt	nt	nt	nt
COc1ccc(CN(C)C[C@H]2OCCCC[C@H](C)Oc3ccc(NS(=O)(=O)c4ccccc4)cc3C(=O)N([C@@H](C)CO)C[C@H]2C)cc1	103*	-69	-2	109*	42	24	90*
CC(C)NC(=O)N1CCCCN2[C@H](CO)[C@@H](c3ccc(C#Cc4ccccc4F)cc3)[C@@H]2C1	102*	-25	-1	108*	85	16	105*
C[C@H](CO)N1C[C@H](C)[C@H](CN(C)C(=O)Nc2cccc3ccccc23)Oc2c(NC(=O)c3ccncc3)cccc2C1=O	76	16	4	nt	nt	nt	nt
C[C@@H]1CN([C@@H](C)CO)S(=O)(=O)c2ccc(C#Cc3ccccn3)cc2O[C@H]1CN(C)Cc1ccc(F)cc1	128*	-47	-7	97*	?	50*	39*
CC(C)CC#Cc1ccc2c(c1)O[C@@H](CN(C)Cc1ccccn1)[C@@H](C)CN([C@@H](C)CO)S2(=O)=O	116*	-38	nt	105*	62	4	102*
O=C(NCC[C@H]1CC[C@@H](NS(=O)(=O)c2ccc(Cl)cc2)[C@H](CO)O1)Nc1ccc(F)cc1	nt	6	1	nt	nt	nt	nt
COc1cccc(CNC(=O)[C@@H]2[C@@H](CO)[C@@H]3Cn4c(ccc(C5=CCCC5)c4=O)[C@@H]3N2CC2CC2)c1	37	-9	2	nt	nt	nt	nt
COc1ccc(CN(C)C[C@@H]2OCCCC[C@H](C)Oc3ccc(NC(=O)CCC(F)(F)F)cc3C(=O)N([C@@H](C)CO)C[C@H]2C)cc1	28	-45	0	nt	nt	nt	nt
C[C@@H]1CN([C@@H](C)CO)C(=O)c2cc(N(C)C)ccc2O[C@@H](C)CCCCO[C@@H]1CN(C)S(=O)(=O)c1cccs1	106*!	-16	2	20	14	-18	-18
CCCC(=O)N1CCC2(CC1)CN(Cc1ccccc1F)[C@H](CO)c1c2c2ccc(OC)cc2n1C	nt	?	2	nt	nt	nt	nt
CC(C)NC(=O)N(C)C[C@H]1OCCCC[C@H](C)Oc2ccc(NS(=O)(=O)c3ccccc3)cc2C(=O)N([C@@H](C)CO)C[C@@H]1C	-65	3	3	nt	nt	nt	nt
CCCNC(=O)N1[C@H](CN(C)C(C)=O)[C@H](c2ccc(C3=CCCC3)cc2)[C@@H]1CO	?	6	-5	-4	0	2	3

Screening results deposited in PubChem by Broad Institute.
